Legend:
Assay in all cases: yeast three-hybrid, YBZ-1, SC-Leu-His + 0.5 mM 3-AT, 4 days
Conditions in all cases: tags: N-Gal4 AD-HA kept; label: inside an RPR1-promoter hybrid RNA with tandem MS2 sites; ssRNA
PUM1 PUF domain R6-VYM = biological target: T1, PUM1 PUF domain R6-VYM (Homo sapiens, UniProt Q14671 828-1176, N1043V;Q1047M)
T1 sequence: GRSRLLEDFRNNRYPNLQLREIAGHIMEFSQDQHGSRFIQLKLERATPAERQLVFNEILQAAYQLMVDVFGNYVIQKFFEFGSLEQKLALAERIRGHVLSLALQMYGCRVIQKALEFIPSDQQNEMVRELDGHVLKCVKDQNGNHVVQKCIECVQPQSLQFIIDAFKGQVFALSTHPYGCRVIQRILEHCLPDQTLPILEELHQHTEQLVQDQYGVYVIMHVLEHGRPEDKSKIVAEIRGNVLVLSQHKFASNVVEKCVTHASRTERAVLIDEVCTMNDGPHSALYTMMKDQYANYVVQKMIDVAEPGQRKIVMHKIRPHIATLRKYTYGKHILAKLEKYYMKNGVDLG
Method in brief: (§1)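 Matching RNA elements and Pumilio-1 PUF domain libraries, randomized at the three base-contacting residues of every repeat, were co-expressed from a centromeric plasmid in strain YBZ-1 (LexA–MS2 coat fusion, HIS3 reporter). The repeat regions were PCR-amplified and Illumina-sequenced from cells grown four days on SC-Leu (input) or SC-Leu-His + 0.5 mM 3-AT (selection). The interaction score is the log change in variant frequency from input to selection. It is computed in log2, with a pseudocount of 1 for absent variants.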

PUM1 PUF domain R3-DFE = PUM1 PUF domain R3-DFE (Homo sapiens, UniProt Q14671 828-1176, C935D;R936F;Q939E)
Method in brief: as §1

PUM1 PUF domain R4-VHH = PUM1 PUF domain R4-VHH (Homo sapiens, UniProt Q14671 828-1176, N971V;Q975H)
Method in brief: as §1

PUM1 PUF domain R4-EHR = PUM1 PUF domain R4-EHR (Homo sapiens, UniProt Q14671 828-1176, N971E;Q975R)
Method in brief: as §1

PUM1 PUF domain R5-RSR = PUM1 PUF domain R5-RSR (Homo sapiens, UniProt Q14671 828-1176, C1007R;R1008S;Q1011R)
Method in brief: as §1

PUM1 PUF domain R5-SQS = PUM1 PUF domain R5-SQS (Homo sapiens, UniProt Q14671 828-1176, C1007S;R1008Q;Q1011S)
Method in brief: as §1

PUM1 PUF domain R8-PYH = PUM1 PUF domain R8-PYH (Homo sapiens, UniProt Q14671 828-1176, N1122P;Q1126H)
Method in brief: as §1

PUM1 PUF domain R1-KAS = PUM1 PUF domain R1-KAS (Homo sapiens, UniProt Q14671 828-1176, S863K;R864A;Q867S)
Method in brief: as §1

PUM1 PUF domain R1-RVQ = PUM1 PUF domain R1-RVQ (Homo sapiens, UniProt Q14671 828-1176, S863R;R864V)
Method in brief: as §1

PUM1 PUF domain R7-RFP = PUM1 PUF domain R7-RFP (Homo sapiens, UniProt Q14671 828-1176, S1079R;N1080F;E1083P)
Method in brief: as §1

## GGCUAGAACUAGUGGAUCCCCCGGCGCCCGGCGGCUCGAGCCCGGGUAAGUGUAAAUAGUCUGCAUGCCGCCGGGCGCCAUGCCUGCAGGUCGACUCUAGAAAACAUG
PUM1 PUF domain R6-VYM
  binding signal: 2.8 log2 enrichment (interaction score)
PUM1 PUF domain R3-DFE
  binding signal: 2.28 log2 enrichment (interaction score)

## GGCUAGAACUAGUGGAUCCCCCGGCGCCCGGCGGCUCGAGCCCGGGUAAGUGAAAAUAGUCUGCAUGCCGCCGGGCGCCAUGCCUGCAGGUCGACUCUAGAAAACAUG
PUM1 PUF domain R6-VYM
  binding signal: 6.6 log2 enrichment (interaction score)

## GGCUAGAACUAGUGGAUCCCCCGGCGCCCGGCGGCUCGAGCCCGGGUAAGUGUACAUAGUCUGCAUGCCGCCGGGCGCCAUGCCUGCAGGUCGACUCUAGAAAACAUG
PUM1 PUF domain R4-VHH
  binding signal: 5.04 log2 enrichment (interaction score)
PUM1 PUF domain R4-EHR
  binding signal: 3 log2 enrichment (interaction score)

## GGCUAGAACUAGUGGAUCCCCCGGCGCCCGGCGGCUCGAGCCCGGGUAAGUGUCAAUAGUCUGCAUGCCGCCGGGCGCCAUGCCUGCAGGUCGACUCUAGAAAACAUG
PUM1 PUF domain R5-RSR
  binding signal: 4.48 log2 enrichment (interaction score)

## GGCUAGAACUAGUGGAUCCCCCGGCGCCCGGCGGCUCGAGCCCGGGUAAGUGUUAAUAGUCUGCAUGCCGCCGGGCGCCAUGCCUGCAGGUCGACUCUAGAAAACAUG
PUM1 PUF domain R5-RSR
  binding signal: 3.79 log2 enrichment (interaction score)

## GGCUAGAACUAGUGGAUCCCCCGGCGCCCGGCGGCUCGAGCCCGGGUAAGUGUGAAUAGUCUGCAUGCCGCCGGGCGCCAUGCCUGCAGGUCGACUCUAGAAAACAUG
PUM1 PUF domain R5-SQS
  binding signal: 3.19 log2 enrichment (interaction score)

## GGCUAGAACUAGUGGAUCCCCCGGCGCCCGGCGGCUCGAGCCCGGGUAAGCGUAAAUAGUCUGCAUGCCGCCGGGCGCCAUGCCUGCAGGUCGACUCUAGAAAACAUG
PUM1 PUF domain R8-PYH
  binding signal: 3.67 log2 enrichment (interaction score)

## GGCUAGAACUAGUGGAUCCCCCGGCGCCCGGCGGCUCGAGCCCGGGUAAGUGUAAAUUGUCUGCAUGCCGCCGGGCGCCAUGCCUGCAGGUCGACUCUAGAAAACAUG
PUM1 PUF domain R1-KAS
  binding signal: 3.9 log2 enrichment (interaction score)
PUM1 PUF domain R1-RVQ
  binding signal: 4.43 log2 enrichment (interaction score)

## GGCUAGAACUAGUGGAUCCCCCGGCGCCCGGCGGCUCGAGCCCGGGUAAGUCUAAAUAGUCUGCAUGCCGCCGGGCGCCAUGCCUGCAGGUCGACUCUAGAAAACAUG
PUM1 PUF domain R7-RFP
  binding signal: 5.14 log2 enrichment (interaction score)

## GGCUAGAACUAGUGGAUCCCCCGGCGCCCGGCGGCUCGAGCCCGGGUAAGUGUAUAUAGUCUGCAUGCCGCCGGGCGCCAUGCCUGCAGGUCGACUCUAGAAAACAUG
PUM1 PUF domain R4-EHR
  binding signal: 3.83 log2 enrichment (interaction score)

## GGCUAGAACUAGUGGAUCCCCCGGCGCCCGGCGGCUCGAGCCCGGGUAAGUGUAAAUCGUCUGCAUGCCGCCGGGCGCCAUGCCUGCAGGUCGACUCUAGAAAACAUG
PUM1 PUF domain R1-RVQ
  binding signal: 4.56 log2 enrichment (interaction score)

Source: publication PMC8384837, “Expanding the binding specificity for RNA recognition by a PUF domain”
